# Measurements published in PubChem BioAssay (NCI).
# Compounds without any hit were thinned out: in the full panel of roughly 83,000, 20% have a hit.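 Results are percent growth after 48 hours of single-concentration exposure. 100 means growth as in untreated cells, lower positive values show inhibition; negative values down to -100 show cell death.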 Values without a mark were called inactive. Active and inactive are the calls of the source. Rule for the calls: active = growth percent below 10; inactive = the rest.
# What was measured:
# Assay in all cases: NCI-60 one-dose screen, 48 h (100 = growth as untreated, 0 = no growth, -100 = all killed)
# Details in all cases: 10 µM
# T-47D breast = tested on: T-47D breast
# BT-549 breast = tested on: BT-549 breast
# MDA-MB-435 melanoma = tested on: MDA-MB-435 melanoma
# SW-620 colon = tested on: SW-620 colon
# MCF7 breast = tested on: MCF7 breast
# HCT-116 colon = tested on: HCT-116 colon
# HCC-2998 colon = tested on: HCC-2998 colon
# KM12 colon = tested on: KM12 colon
Compound,growth (T-47D breast),growth (BT-549 breast),growth (MDA-MB-435 melanoma),growth (SW-620 colon),growth (MCF7 breast),growth (HCT-116 colon),growth (HCC-2998 colon),growth (KM12 colon)
O=C(/C=C/C=C/c1c(C2CC2)nc2ccccc2c1-c1ccc(F)cc1)c1cccs1,4.82% (active),3.45% (active),2.03% (active),6.11% (active),12.4%,-32.6% (active),-12.9% (active),9.97% (active)
C[C@@H](O)[C@H]1C(=O)N2C(C(=O)O)=C(SC3CN[C@H](C(=O)N(C)C)C3)[C@H](C)[C@H]12 (stereo not given in full),98.2%,105%,101%,99.4%,101%,104%,106%,108%
COc1ccc(-c2cc(-c3ccc(Cl)cc3)nc(SCCCCCCC(=O)NO)n2)cc1OC,36.1%,79.6%,69.1%,46.3%,24.6%,41.8%,80.3%,69.4%
CCCCCOC(=O)Nc1nc(=O)n(C2O[C@H](C)[C@@H](O)[C@H]2O)cc1F (stereo not given in full),102%,102%,98.4%,99.1%,99.8%,101%,101%,103%
O=C(O)c1cn(C2CC2)c2cc(N3CCN(C(=O)c4cc(-c5ccc(Cl)cc5)nc5ccccc45)CC3)c(F)cc2c1=O,86.7%,83.5%,95.6%,97.5%,89.7%,84.3%,99.2%,102%
CNC(=O)c1cc(Oc2ccc3c(c2)sc2nc(-c4ccc(N)cc4)cn23)ccn1,36.1%,5.56% (active),13%,34.8%,20.2%,6.01% (active),20.9%,20.7%
COc1cc(-c2nn(-c3cccc(NC(=O)CCN4CCN(c5ccccc5)CC4)c3)cc2-c2ccncc2)ccc1Cl,17.5%,12.6%,16.8%,24.5%,12.6%,11.8%,28.5%,13.3%
CC(C)C1=C(O)C2=C(C(=O)C1=O)[C@@]1(C)CCCC(C)(C)[C@@H]1CC2,67.7%,106%,75.4%,55.4%,66.4%,58%,53.8%,52%
O=C(CCCCNC(=O)c1nc(-c2ccccc2)n(-c2ccccc2)n1)NO,35%,94.7%,79.2%,64.4%,67.6%,54.6%,94.4%,92.9%
O=C(CCn1cnc2c(cc(-c3ccccc3)n2-c2ccccc2)c1=O)Nc1ccc(F)cc1,68.2%,57.8%,85.2%,95.9%,74.7%,62.5%,86.2%,73.8%
N#Cc1c(-c2ccc(Cl)cc2)n(O)c2ccccc12,13.2%,0.694% (active),2.57% (active),15.3%,17.5%,12.9%,47.2%,15.9%
C/C=C/C1=CN2C(=O)c3cc(OC4OC(C)C(NC)C(C)(O)C4O)c(C)c(O)c3N=C[C@@H]2C1 (stereo not given in full),-8.27% (active),-34.4% (active),-77% (active),-14.9% (active),0.963% (active),1.59% (active),-56.7% (active),-60.7% (active)
CS(=O)(=O)c1nccc(-c2c(-c3cccc(OCCN4CCOCC4)c3)nc3sccn23)n1,81%,108%,98.4%,97.7%,69.3%,78.4%,101%,96.6%
c1cncc(-c2csc(-c3c[nH]c4ccccc34)n2)c1,64.1%,89.2%,86.9%,102%,77.3%,82.6%,107%,81.8%
COc1ccc(-c2csc(NC(=O)c3ccc(Cc4n[nH]c(=O)c5cccnc45)cc3)n2)cc1,68.8%,-17.8% (active),98.8%,95.2%,77.4%,91.9%,90.1%,98.5%
O=C1NC(=O)c2c(CCCSc3nc4ccccc4c(=O)n3CCc3ccccc3)cccc21,79.1%,92.6%,85.6%,98.8%,83.5%,80%,91.9%,100%
CC1=CC2C(C(O)CC3(C)C2CC(C)C32OCOC23COCO3)C2(C)C/C(=C/O)C(=O)C=C12 (stereo not given),24.3%,51.2%,7.68% (active),5.28% (active),5.37% (active),-70.2% (active),35%,12%
COc1ccc(/C=C2\CCCC3=C2NC(N)=NC3c2ccc(OC)cc2)cc1 (stereo not given),104%,112%,90.2%,95.8%,72.3%,78.6%,116%,87.2%
CC(C)(C)c1ccc(S(=O)(=O)N[C@H]2CC[C@H]3[C@@H]4CCc5cc(O)ccc5[C@H]4CC[C@]23C)cc1,26.2%,43.9%,30.4%,58.5%,14.9%,22.1%,74.4%,39.2%
Nc1cc(Br)c(-c2nn3c(CCC(=O)c4nc5ccccc5[nH]4)nnc3s2)c(Br)c1,88%,105%,90.5%,112%,87.5%,77.9%,104%,96.4%
CC(C)(C)c1ccc(S(=O)(=O)N[C@H]2CC[C@H]3[C@@H]4CCc5cc(O)c([N+](=O)[O-])cc5[C@H]4CC[C@]23C)cc1,46.6%,67.7%,80.3%,89.9%,54.1%,32.6%,92.5%,77.1%
Cc1cc(Br)nnc1Br,90.1%,96.8%,114%,109%,103%,106%,108%,96.6%
CC(=O)N[C@H](C(=O)N[C@@H](CCCNC(=N)N)C(=O)N[C@@H](CCCCN)C(=O)N[C@@H](CCCNC(=N)N)C(=O)N[C@]1(C)CCC/C=C\CCC[C@@](C)(C(=O)N[C@@H](CC(C)C)C(=O)N[C@@H](CC(C)C)C(=O)N[C@@H](CCC(N)=O)C(=O)N[C@@H](CCC(=O)O)C(=O)N[C@@H](CCCNC(=N)N)C(=O)N[C@@H](CCC(=O)O)C(=O)N[C@@H](CC(C)C)C(=O)N[C@H](C(=O)N[C@@H](CCC(=O)O)C(N)=O)C(C)C)NC(=O)[C@H](CCCNC(=N)N)NC(=O)[C@H](CC(C)C)NC1=O)C(C)C,92.4%,102%,110%,113%,102%,105%,109%,105%
CN1CCN(CC(=O)Nc2cccc(-n3cc(-c4ccncc4)c(-c4ccc(Cl)c(O)c4)n3)c2)CC1,61.3%,36.6%,-47.5% (active),20.8%,15.2%,17.3%,85.6%,26.1%
O=C(CCNC(=O)c1nc(-c2ccccc2)n(-c2ccc(Cl)cc2)n1)NO,78.7%,115%,106%,106%,102%,94%,93.5%,93.7%
N#Cc1c(N)nc(-c2cc(F)cc(C(F)(F)F)c2)nc1-c1ccccc1F,49%,58.9%,85.7%,63.4%,73.6%,26.2%,75.6%,79.7%
CCOC(=O)c1cc(C(=O)c2cc(OC)c(OC)c(OC)c2)n2ncc3ccccc3c12,77.1%,70.5%,7.14% (active),35.8%,30.4%,50.8%,93.2%,39.6%
Cc1c2cnccc2c(C)c2c1c1cc(O)ccc1n2C(C)C,3.1% (active),-2.72% (active),8.19% (active),2.58% (active),-3.2% (active),-49.4% (active),20.8%,3.74% (active)
COc1cc2c3c(n([C@H]4CCOC4)c(=O)c2cc1OC)-c1cc2c(cc1C3=O)OCO2,11.8%,48.2%,59.3%,46.2%,14.2%,31%,70.5%,57.1%
COc1ccc2nc3cc(Cl)ccc3c(Nc3cc(CN4CCCC4)c(O)c(CN4CCCC4)c3)c2n1,13.1%,-37% (active),-94% (active),7.17% (active),-11.9% (active),6.62% (active),-31.8% (active),11.8%
